Source: PubChem BioAssay AID1159580 (chemical genetic matrix, 2015)
Values joined by “and” are separate entries in the source; they are usually repeats but may differ in a detail not shown here. Equal values may be shown once. About 2,000 (36%) of roughly 5,500 compounds were called active. Not shown: some 18% with an inconclusive outcome. No stated cut-off is given here; in the data, active means normalized growth mostly below about 0.91 (no sharp cut-off); inconclusive means no clear call, values can overlap the other calls; inactive means mostly above about 0.92. The list shows a part of the results.

Experiment: chemical genetic growth profiling, strain panel (AID 1159580);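 further: tested at 20 µM; growth read once vehicle control cultures reached saturation at 30 °C; 1 = growth at the plate median or of vehicle wells; lower values mean less growth of the strain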
Conditions: S. cerevisiae deletion strains, growth OD

Measured: normalized growth

COc1cc(O)ccc1C(C)=O
inactive: locus YAL013W, strain DEP1, hits give low values 0.99 | locus YAL021C, strain ccr4, hits give low values 1.02 | locus YAL026C, strain drs2, hits give low values 1.02 | locus YAL030W, strain snc1, hits give low values 1.01 | locus YBL061C, strain skt5, hits give low values 1.02 | locus YBR009C, strain hhf1, hits give low values 1.02 | locus YBR021W, strain FUR4, hits give low values 1.05 | locus YBR023C, strain chs3, hits give low values 1.04 | locus YBR171W, strain sec66, hits give low values 1.01 | locus YBR229C, strain ROT2, hits give low values 0.958 | locus YBR231C, strain swc5, hits give low values 1 | locus YBR279W, strain paf1, hits give low values 1 | locus YCL011C, strain gbp2, hits give low values 1.03 | locus YCL016C, strain dcc1, hits give low values 1.03 | locus YCL029C, strain bik1, hits give low values 0.973 | locus YCL061C, strain MRC1, hits give low values 1.02 | locus YCL069W, strain vba3, hits give low values 1.01 | locus YCR088W, strain abp1, hits give low values 1.02 | locus YDL005C, strain med2, hits give low values 1.01 | locus YDL035C, strain GPR1, hits give low values 0.979 | locus YDL040C, strain nat1, hits give low values 1.01 | locus YDL074C, strain BRE1, hits give low values 1.03 | locus YDL101C, strain DUN1, hits give low values 0.974 | locus YDL134C, strain PPH21, hits give low values 0.977 | locus YDL185W, strain tfp1, hits give low values 0.97 | locus YDL192W, strain arf1, hits give low values 0.992 | locus YDR001C, strain nth1, hits give low values 1.02 | locus YDR069C, strain doa4, hits give low values 1.02 | locus YDR101C, strain arx1, hits give low values 1.03 | locus YDR137W, strain rgp1, hits give low values 1.05 | locus YDR150W, strain NUM1, hits give low values 0.981 | locus YDR159W, strain sac3, hits give low values 1.03 | locus YDR162C, strain NBP2, hits give low values 0.939 | locus YDR195W, strain ref2 1 | locus YDR297W, strain sur2, hits give low values 1.02 | locus YDR318W, strain mcm21, hits give low values 0.965 | locus YDR334W, strain swr1, hits give low values 1.02 | locus YDR335W, strain msn5, hits give low values 1.01 | locus YDR388W, hits give low values 0.949 | locus YDR392W, strain spt3, hits give low values 0.95 | locus YDR502C, strain sam2, hits give low values 1.02 | locus YEL003W, strain gim4, hits give low values 1.01 | locus YEL037C, strain rad23, hits give low values 1.02 | locus YEL061C, strain CIN8 (second series), hits give low values 1.02 | locus YEL061C, strain CIN8, hits give low values 0.982 | locus YER015W, strain faa2, hits give low values 1.03 | locus YER016W, strain bim1, hits give low values 1.02 | locus YER110C, hits give low values 0.979 | locus YER111C, strain swi4, hits give low values 1.02 | locus YER155C, strain BEM2 (second series), hits give low values 1.02 | locus YER155C, strain BEM2, hits give low values 0.989 | locus YER167W, strain BCK2, hits give low values 0.979 | locus YFR010W, strain ubp6, hits give low values 1.02 | locus YGL078C, strain dbp3, hits give low values 0.989 | locus YGL086W, strain mad1, hits give low values 1.02 | locus YGL167C, strain pmr1, hits give low values 1.02 | locus YGL173C, strain kem1, hits give low values 1.03 | locus YGL227W, strain vid30, hits give low values 1.02 | locus YGL240W, strain doc1, hits give low values 1.01 | locus YGL248W, strain PDE1, hits give low values 0.952 | locus YGL253W, strain hxk2, hits give low values 1.02 | locus YGR078C, strain PAC10, hits give low values 0.952 | locus YGR135W, strain pre9, hits give low values 0.962 | locus YGR229C, strain SMI1, hits give low values 1 | locus YGR252W, strain gcn5, hits give low values 0.961 | locus YHR013C, strain ard1, hits give low values 1.03 | locus YHR027C, strain rpn1, hits give low values 1.02 | locus YHR030C, strain SLT2, hits give low values 0.998 and 1.02 | locus YHR079C, strain IRE1 (second series), hits give low values 0.99 | locus YHR079C, strain IRE1, hits give low values 1.01 | locus YHR094C, strain hxt1, hits give low values 0.973 | locus YHR129C, strain ARP1, hits give low values 0.987 | locus YHR142W, strain chs7, hits give low values 1.04 | locus YHR200W, strain rpn10, hits give low values 0.982 | locus YIL066C, strain RNR3, hits give low values 0.985 | locus YIL073C, strain SPO22, hits give low values 0.955 | locus YIL125W, strain kgd1, hits give low values 0.981 | locus YIR030C, strain dcg1, hits give low values 0.987 | locus YJL092W, strain hpr5, hits give low values 1.02 | locus YJL095W, strain BCK1 (second series), hits give low values 1.02 | locus YJL095W, strain BCK1, hits give low values 0.942 and 1.02 | locus YJL115W, strain asf1, hits give low values 1.02 | locus YJL129C, strain trk1, hits give low values 1.04 | locus YJL134W, strain LCB3, hits give low values 0.989 | locus YJL154C, strain vps35, hits give low values 1.02 | locus YJL164C, strain tpk1, hits give low values 1.03 | locus YJL166W, strain qcr8, hits give low values 1.01 | locus YJL168C, strain set2, hits give low values 1.01 | locus YJL187C, strain SWE1 (second series), hits give low values 0.974 | locus YJL187C, strain SWE1, hits give low values 1.01
